Most compounds without a hit are left out; they make up all but 3.1% or so of the library.
Vif-APOBEC3F blk – Vif-A3F binding inhibition; HeLa A3F-eYFP + Vif (tagged APOBEC3F with the HIV-1 protein that degrades it), YFP fluorescence increase; Potency, µM (series often up to 46.1 µM), without a hit: top-dose activity, negative = active; 390,000 tested, 0.2% active; note: potency is the fitted concentration of half-maximal effect; % of control where 0% means no effect; nearly all actives have a fitted effect of over 65% in size
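HeLa cells stably expressing A3F-eYFP plus Vif, plated and incubated overnight at 37 deg C, then exposed to compounds overnight at 37 deg C. Blocked degradation read as raised yellow fluorescence (Ex 488/Em 500-530).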
Vif-APOBEC3G blk – Vif-A3G binding inhibition | Q9HC16 | HeLa A3G-eYFP + Vif (tagged APOBEC3G with the HIV-1 protein that degrades it), YFP fluorescence, overnight | Potency, µM (top dose mostly 46.1 µM), for inactives: top-dose activity, negative = active, most hits filed as inhibitors | 410,000 tested, 0.076% active | AID 602310; note: potency is the fitted concentration of half-maximal effect; % is set by controls: 0 for no effect and ±100 for the full control effect; nearly all actives have a fitted effect of over 60% in size
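Read-out is eYFP fluorescence (Ex 488/Em 500-530) from Vif-expressing HeLa A3G-eYFP cells; more signal means A3G escaped Vif-mediated degradation. Cells plated overnight, compound pinned in, incubated overnight at 37 deg C.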
VDR inh – blocks the human vitamin D receptor | P11473 | VDR-SRC2-3 peptide fluorescence polarization, 2 h | Potency, µM, without a hit: max response, negative = inhibition, hits mostly inhibitors | 400,000 tested, 0.93% active | AID 504847; note: potency is the fitted concentration of half-maximal effect; % is set by controls: 0 for no effect and ±100 for the full control effect
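Reagent solutions, kept cold and dark, are dispensed first; compounds are then pinned in at 23 nl, plates briefly spun, and incubated 2 h at ambient temperature. Inhibition of VDR–SRC2-3 peptide binding is read by fluorescence polarization.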
PLK1 PBD block – PLK1 (human) polo-box domain binding inhibition | AID 720504 | Potency, µM, without a hit: max response, negative = inhibition, most hits filed as inhibitors | Plk1 PBD binding of FITC phosphopeptide, fluorescence polarization | P53350 | 360,000 tested, 2.8% active; note: potency is the fitted concentration of half-maximal effect; series mostly up to about 57 µM; % is set by controls: 0 for no effect and ±100 for the full control effect; nearly all actives have a fitted effect of over 65% in size
TSHR antagonist – antagonists of human thyroid stimulating hormone receptor; 330,000 tested, 0.2% active; P16473; TSHR-expressing cells, TSH-stimulated cAMP HTRF, 2 h; active compounds read low; activity change, negative = inhibition, % at 11.5 µM;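 active = activity change below a set negative limit, meaning inhibition stronger than a set level, cut at about -70% in these data; inconclusive = activity change between two set negative limits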; note: % is set by controls: 0 for no effect and ±100 for the full control effect
Target sequence (P16473 whole entry, looked up): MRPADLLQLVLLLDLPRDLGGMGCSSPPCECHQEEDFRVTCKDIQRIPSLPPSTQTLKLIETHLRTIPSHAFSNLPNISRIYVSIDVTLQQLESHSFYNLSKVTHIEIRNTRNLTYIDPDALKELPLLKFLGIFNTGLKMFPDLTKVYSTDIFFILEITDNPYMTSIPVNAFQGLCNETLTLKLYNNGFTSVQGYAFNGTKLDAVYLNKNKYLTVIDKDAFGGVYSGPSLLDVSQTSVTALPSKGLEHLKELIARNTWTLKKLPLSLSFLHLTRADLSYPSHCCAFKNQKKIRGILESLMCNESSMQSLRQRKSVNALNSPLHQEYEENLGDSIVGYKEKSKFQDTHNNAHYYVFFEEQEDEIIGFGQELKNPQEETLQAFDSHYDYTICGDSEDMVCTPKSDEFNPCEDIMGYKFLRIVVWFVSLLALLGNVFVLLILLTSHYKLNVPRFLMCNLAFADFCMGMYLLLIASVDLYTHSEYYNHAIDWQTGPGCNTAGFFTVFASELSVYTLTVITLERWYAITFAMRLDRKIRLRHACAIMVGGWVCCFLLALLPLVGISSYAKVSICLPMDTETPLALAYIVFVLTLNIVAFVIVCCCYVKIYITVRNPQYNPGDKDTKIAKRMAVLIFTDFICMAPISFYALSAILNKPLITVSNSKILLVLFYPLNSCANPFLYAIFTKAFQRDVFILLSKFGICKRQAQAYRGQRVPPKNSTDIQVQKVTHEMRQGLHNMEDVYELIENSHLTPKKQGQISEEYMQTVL
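TSHR-expressing cells, 200/well, pre-treated with compound, then stimulated with EC80 TSH (4nM final) for 2 hours at 37 deg C. cAMP measured by competitive HTRF: anti-cAMP cryptate antibody in lysis buffer plus cAMP-d2, read after 30 minutes at room temperature.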
* = called active by the depositor; ? = inconclusive; · = no result given. Unless noted, calls come from the whole dose curve; as a rule, active = well fitted curve in the direction sought with a large enough effect; inconclusive = small, poorly fitted or top-dose-only effect, or another doubt; inactive = no such curve, though single readings can be large; an effect the other way counts as inactive or inconclusive.

SMILES | Vif-APOBEC3F blk | Vif-APOBEC3G blk | VDR inh | PLK1 PBD block | TSHR antagonist
CCOC(=O)COc1c(Br)cc(/C=C2\SC(=O)N(CC(=O)N3CCCC3)C2=O)cc1OC | -3% | 1% | ? | 17µM* | -11
COc1ccc2oc(=O)c(C(=O)NCc3ccccc3)cc2c1 | 0% | 0% | 2% | -3% | 4
COc1ccc(-c2nnc(OCc3nc4ccccc4n3C)c3ccccc23)cc1 | -4% | -8% | ? | 19µM* | 9
CC(=O)Nc1ccc(S(=O)(=O)NC2(C(F)(F)F)NC(=O)N(CC(C)C)C2=O)cc1 (stereo not drawn) | 10% | -2% | 10% | -9% | 0
CCC(=O)N1N=C(c2cccs2)CC1c1ccc(C)cc1 (stereo not drawn) | 0% | 0% | -4% | 27µM* | -3
CNCc1nc(-c2ccc[nH]2)c2cc(Cl)ccc2n1 | · | 5% | · | · | ·
CN(C)c1ccc(/C=[N+]2\C(=O)CC(=O)NC2=O)cc1 | · | 1% | · | · | ·
Cc1ccc(C(=O)N/C(=C/c2ccccc2F)C(=O)NCCCn2ccnc2)cc1 | 0% | -3% | -9% | 27µM* | 6
O=c1[nH]c(NCCO)c(N=Cc2ccccc2)c(=O)[nH]1 | 0% | -7% | -28% | -13% | ·
Cc1nc2sccn2c(=O)c1S(=O)(=O)N1CCN(c2ccc(F)cc2)CC1 | -10% | -8% | -17% | -14% | 17
CCN(CC)CCNC(=O)c1cc2cc3ccc(OC)cc3nc2o1 | 7% | 8% | 5% | -14% | -7
C=CCC(C)(O)CCc1ccccc1 (stereo not drawn) | · | · | 9% | · | ·
COc1c(OC(C)=O)c(=O)n2c3ccccc3c3ccnc1c32 | -1% | 0% | -7% | 24µM* | -23
CCN(CC)CCCN1C(=O)C(O)=C(C(=O)c2cc3ccccc3o2)C1c1ccccn1 (stereo not drawn) | 4% | 0% | -10% | 27µM* | 43
Cc1ccc(Sc2ncccc2C(N)=O)cc1 | -5% | -1% | -7% | -8% | ·
CCCCC/C=C\C/C=C\C/C=C\CCCCC(=O)NCCCC(=O)O | · | · | -14% | · | ·
CCn1c(O)c(C=Nc2ccccc2)oc1=S | -10% | -11% | 5% | 27µM* | -5
COc1ccc(Cc2nn3c(-c4cc(OC)c(OC)c(OC)c4)nnc3s2)cc1 | 3% | -6% | -21% | 24µM* | -1
O=C(Nc1nc2c(s1)CN(Cc1ccccc1)CC2)c1c(F)cccc1F | 0% | 4% | 12% | 21µM* | 6
CC(C)CC(=O)Nc1nc(=S)ss1 | -7% | -1% | ? | 17µM* | 6
CC(=O)Nc1ccc(SC[C@H](C)CN2CC[C@H](O)CCC2=O)cc1 | 0% | 3% | ? | 19µM* | -4
S=C(Nc1cccc(Cl)c1Cl)Nn1cnnc1 | 4% | 1% | 79µM* | 17µM* | 17
Cc1cccc(N2C(=O)CC(Sc3nccc(C)n3)C2=O)c1 (stereo not drawn) | 2% | 0% | -5% | -16% | -9
Cc1ccc(-c2cc(-c3ccc(C)o3)nc(N)c2C#N)cc1 | ? | ? | ? | 13µM* | 2
CCCC1CCc2c(sc(N)c2C(N)=O)C1 (stereo not drawn) | 1% | 3% | ? | 27µM* | -6
SMILES | Vif-APOBEC3F blk | Vif-APOBEC3G blk | VDR inh | PLK1 PBD block | TSHR antagonist
CCOC(=O)C(C(=O)OCC)C(C(=O)OCC)N1CCOCC1 (stereo not drawn) | 1% | 0% | 40µM* | 24µM* | 20
Cc1nc2c(=O)[nH]c(=S)[nH]c2[nH]c1=O | 3% | 2% | -10% | 21µM* | ·
NS(=O)(=O)c1ccc(NC(=O)CN2C(=O)COc3ccc(Cl)cc32)cc1 | -2% | -2% | 5% | · | ·
O=C(Cc1ccccc1)Nc1ccc(Cl)cn1 | 5% | 1% | 1% | -25% | 18
N#Cc1sc(=O)[nH]c1Cl | -6% | -4% | 79µM* | ? | ·
Cc1ccc(C)c(NC(=O)c2ccccc2O)c1 | -5% | -10% | ? | 3.4µM* | -6
COc1ccc(CCNC(=O)CCCn2c(=O)c3cccn3c3ccc(F)cc32)cc1OC | 0% | 0% | 11% | · | ·
COc1ccc(S(=O)(=O)N(CC(=O)NC2CC3CCC2C3)c2ccccc2OC)cc1 (stereo not drawn) | -1% | 3% | ? | 27µM* | 2
N#CC1=C(N)N(c2cccc(Cl)c2)C2=C(C(=O)CCC2)C1c1cc(CN2CCOCC2)cs1 (stereo not drawn) | -5% | -7% | -22% | · | ·
Cc1cccc(N2CCN(C(=O)CCn3c(=O)c4cccn4c4cccnc43)CC2)c1C | 1% | 1% | -6% | · | ·
COc1cccc(-c2[nH]nc3c2C(c2ccoc2)C(C#N)=C(N)O3)c1 (stereo not drawn) | -8% | -7% | -5% | 27µM* | -2
CC(C)c1cc(=O)oc2c3c4c(cc12)CCCN4CCC3 | ? | ? | -3% | ? | 13
COc1cccc(-c2coc3ccc(Br)cc3c2=O)c1 | · | · | 4% | · | ·
CC(C)(C)OC(=O)NS(=O)(=O)NOCc1ccccc1 | · | 4% | · | · | ·
CCNC(=O)N1CCN(/[N+]([O-])=N/Oc2ccc([N+](=O)[O-])cc2[N+](=O)[O-])CC1 | · | -4% | · | · | ·
COc1cc(/C=C2\C(=O)N(CCC#N)N=C2C)ccc1OCC(=O)Nc1ccccc1 | -33% | -7% | ? | 1.3µM* | 4
C/C(C/C(C)=C1/SC(=S)NC1=O)=C1\SC(=S)NC1=O | -8% | -4% | ? | 19µM* | -1
CCCc1nnc(NC(=O)Cc2coc3ccc(C(C)C)cc23)s1 | 1% | 0% | 1% | · | ·
COC(=O)C(C(=O)OC)[C@@H](NC(=O)OCc1ccccc1)c1ccccc1 | · | · | 15% | · | ·
Cc1ccc(-c2nc(NCc3ccco3)n(C(=O)c3ccco3)n2)cc1 | -25% | 2% | -6% | -4% | -8
CC1=C(C)/C(=N\OC(=O)/C=C/c2ccccc2)C=CC1=O | 6% | -1% | ? | 3µM* | -6
Cc1[nH][nH]c(=O)c1C(c1ccc(-c2ccc(F)cc2)o1)c1c(C)[nH][nH]c1=O | 11% | -27% | 32µM* | 24µM* | 0
CCOc1ccccc1C(C(=O)NCCOC)N(CCOC)C(=O)Cn1nnc2ccccc21 (stereo not drawn) | 12% | 1% | -1% | -4% | -10
Oc1ccc(Br)cc1-c1cc(-c2ccccc2F)[nH]n1 | 4% | -4% | 0% | -3% | -2
Nc1nc(SCC(=O)c2ccc(F)cc2)n[nH]1 | 11% | 0% | -2% | -24% | 2
CCCN1CCC(=O)N(CCC#N)CC1 | · | 2% | · | · | ·
CC(=O)Nc1ccc(NC(=O)Cn2c(CC(=O)N3CCCC3)nc3ccccc32)cc1 | 1% | 1% | -19% | 30µM* | 24

Screening data: PubChem, National Center for Advancing Translational Sciences (NCATS)
